Drawing on PubChem BioAssay (NCI), this text covers growth inhibition for 14 molecules.

The panel holds about 79,000 compounds, 15% with a hit somewhere; the sample as a whole holds those more often. A number with no mark means an inactive call. Activity calls are given as the source filed them. Cut-off read from the data, not from the text of the source: active = growth inhibition above about 70%; inactive = the rest.

This experiment is described as follows: NCI Yeast Anticancer Drug Screen. Data for the sgs1 mgt1 strain (AID 161).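 Note: 0% = growth of cultures given vehicle only.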 Particulars: S. cerevisiae sgs1 mgt1 strain, hits give high values. How it is done: Growth inhibition of yeast strains with defined genetic alterations is measured as a screen for potential anti-cancer activity. Selected strains with alterations in DNA damage repair or cell cycle control were exposed to compounds and growth inhibition was measured relative to vehicle treated controls. The strain used in this assay is sgs1 mgt1

The mark [1] stands for this setting: at 5.0 µM (retest, dose inferred, filed as 0.5).
[2] abbreviates: at 50.0 µM (retest, dose inferred, filed as 5.0).

With `CCCCCCCCCCOC(=O)c1ccccn1`, the growth inhibition was -3% under setting [1], 60% under setting [2] and 37.5% (at 50.0 µM).

Consider `Nc1ccc(S(=O)(=O)NCc2nccs2)cc1`, for which the growth inhibition is, setting by setting: under setting [1], 2%; under setting [2], 53%; (at 50.0 µM) 28.4%.

With `COc1cccc2c1C(=O)c1c(O)c3c(c(O)c1C2=O)C[C@@](O)(/C(C)=N/NS(C)(=O)=O)C[C@@H]3OC1CC(N)C(O)C(C)O1` (some centres not stated), the growth inhibition is 12% under setting [1], 77% (active) under setting [2] and 94.2% (active) (at 50.0 µM).

As to `CC(=O)Nc1ccc(-c2nnc(SCC(=O)Nc3ccc([N+](=O)[O-])cc3)o2)cc1`, the growth inhibition was 0% under setting [1], 62% under setting [2] and 46% (at 50.0 µM).

Take `O=[N+]([O-])c1ccc2c(c1)N([O-])C1(CCCCC1)[N+]2=O`: the growth inhibition under setting [1] is 23%, the growth inhibition under setting [2] was 97% (active) and the growth inhibition (at 50.0 µM) is 91.2% (active).

`N#CSC#Cc1ccc(C#CSC#N)cc1`: the growth inhibition reads like this: under setting [1], 100% (active); under setting [2], 97% (active); (at 50.0 µM) 85% (active).

Regarding `CC(C)(C)c1ccc(O)c(O)c1`, the growth inhibition reads like this: under setting [1], 11%; under setting [2], 54%; (at 50.0 µM) 79.8% (active).

Take `C1=C(c2ccccc2)OC(c2ccccc2)=C[P+]1(c1ccccc1)c1ccccc1`: the growth inhibition reads like this: under setting [1], 99% (active); under setting [2], 99% (active); (at 50.0 µM) 91% (active).

On to `O=C(Oc1cc([N+](=O)[O-])ccc1Cl)Oc1cc([N+](=O)[O-])ccc1Cl`, for which the growth inhibition was -7% under setting [1], 99% (active) under setting [2] and 98.6% (active) (at 50.0 µM).

In the case of `Cc1cccc(C)c1O`, the growth inhibition is, setting by setting: under setting [1], 0%; under setting [2], 98% (active); (at 50.0 µM) 98.8% (active).

Turning to `CCCC(=O)Oc1ccc(-c2ccc(Br)cc2)cc1`, the growth inhibition is 3% under setting [1], 88% (active) under setting [2] and 88.8% (active) (at 50.0 µM).

Take `COC(=O)C1c2cc(C)ccc2-c2ccc(C)cc21`: the growth inhibition reads like this: under setting [1], 0%; under setting [2], 23%; (at 50.0 µM) 2.95%.

In the case of `O=C(OCc1ccccc1)N1N=NC2C1C1CC(OCc3ccccc3)(OCc3ccccc3)C2O1` (configuration not stated), the growth inhibition runs as follows: under setting [1], 18%; under setting [2], 18%; (at 50.0 µM) -10.7%.

In the case of `O=C1c2ccccc2C(=O)c2sc(Nc3ccc([N+](=O)[O-])cc3)nc21`, the growth inhibition reads like this: under setting [1], 99% (active); under setting [2], 99% (active); (at 50.0 µM) 58.1%.
